Only some compounds are listed: those with a hit (about 0.88% of all), similar ones and a draw of the others.
CtBP-E1A inh: blocks the CtBP interaction with E1A; hit rate 0.49% among 340,000; activity change, % (concentration not given with the values); AlphaScreen GST-E1A/His-CtBP binding, 1536-well; hits give low values; in the data active = activity change below about -65%; inconclusive = mostly about -30% to -63%; note: % is set by controls: 0 for no effect and ±100 for the full control effect
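Homogeneous bead-based format: GST-tagged E1A captured on glutathione donor beads, His-tagged CtBP on nickel acceptor beads; compounds precede bead addition by 2 h at 37 °C.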
Akt phos inh: inhibitors of Akt phosphorylation; Neuro2A IGF-stimulated pAkt S473 HTRF, 20 min; hits give low values; activity change, % for hits at 50 µM; hit rate 0.32% among 360,000; AID 651550; in the data active = activity change below about -80%; inconclusive = mostly about -51% to -80%; note: % is set by controls: 0 for no effect and ±100 for the full control effect
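Neuro2A cells in DMEM with 0.5% FBS, overnight at 37 deg C, given compound at single 50 µM final, then IGF (6 nM final) for 20 min at 37 deg C. Lysed; phospho-Akt Ser473 by HTRF after 24 h, 665/615 ratio.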
Six1-Eya2 blk: inhibitors of human Six1/Eya2 interaction; Q15475+O00167; AlphaScreen GST-Six1/His-Eya2 binding, biochemical; hits give low values; activity change, % (test concentration not listed); hit rate 0.56% among 360,000; AID 651725; in the data active = activity change below about -65%; inconclusive = mostly about -30% to -63%; note: % is set by controls: 0 for no effect and ±100 for the full control effect
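Homogeneous AlphaScreen proximity assay pairing GST-Six1 with His-tagged Eya2 (added as 5X mix: 250 nM and 500 nM) in 50 mM Tris pH 8.0, 300 mM NaCl, 1 mM TCEP. Glutathione donor and nickel acceptor beads; 1 h, 37 °C, dark.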
RGS4 inh: inhibitors of human regulator of G protein signaling 4; Transcreener GDP fluorescence polarization, RGS4-accelerated GTP hydrolysis; Potency, µM (highest dose often 114 µM), without a hit: at the top dose activity change, negative = inhibition, actives largely listed as inhibitors; hit rate 0.039% among 390,000; note: potency is the fitted concentration of half-maximal effect; % is set by controls: 0 for no effect and ±100 for the full control effect; nearly all actives have a fitted effect of over 75% in size
Target sequence (P49798 whole entry, looked up): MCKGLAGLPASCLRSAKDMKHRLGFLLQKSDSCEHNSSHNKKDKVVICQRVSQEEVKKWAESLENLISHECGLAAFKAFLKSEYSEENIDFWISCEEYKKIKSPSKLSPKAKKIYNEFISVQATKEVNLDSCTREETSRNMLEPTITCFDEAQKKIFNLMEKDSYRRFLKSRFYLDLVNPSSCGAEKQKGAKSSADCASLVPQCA
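MLSMR compounds (23 nl, pin-transferred) preincubated 10 min at room temperature with a 500nM (2x) first reagent, then RGS4 at 900nM (2x) plus Transcreener GDP mix added; fluorescence polarization (620/688 nm) read before and after 90 min at 30 °C.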
Glioma ERSR ind: induces the endoplasmic reticulum stress response in human glioma cells. hit rate 0.02% among 420,000. AID 602332. U87-MG GRP78 promoter luciferase reporter, 16 h. Potency, µM, for the others: at the highest dose activation, usual class: activators; note: potency is the fitted concentration of half-maximal effect; series mostly up to about 76 µM; % of control where 0% means no effect; nearly all actives have a fitted effect of over 35% in size
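ERSR induction read as luciferase luminescence (Bright-Glo, 10 min at room temperature) in stably transfected human U87-MG glioma cells exposed to compounds for 16 h, using GRP78 as sensor.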
* marks the source's active call; other numbers are inactive results; ! = a repeat was not active; [ ] = another dose, or the depositor's remark. Unless noted, calls come from the whole dose curve; as a rule, active = well fitted curve in the direction sought with a large enough effect; inconclusive = small, poorly fitted or top-dose-only effect, or another doubt; inactive = no such curve, though single readings can be large; an effect the other way counts as inactive or inconclusive.

For O=C(NC1CC1)[C@@H]1C[C@H](Sc2nc3ccccc3[nH]2)CN1CC1CCCCC1 the results were Glioma ERSR ind -4%.
For O=C(N/N=C/c1cc(O)ccc1Br)c1cccnc1 the results were CtBP-E1A inh -93*, Akt phos inh inactive, Six1-Eya2 blk -91*, RGS4 inh -12% and Glioma ERSR ind -3%.
`COc1cc(-n2c(C)nc3cc(C(=O)NCC4CCCO4)ccc32)cc(OC)c1OC` (stereo not given) gave CtBP-E1A inh -6, Akt phos inh inactive, Six1-Eya2 blk 1, RGS4 inh 3%[56.9 µM] and Glioma ERSR ind -2%.
Screening O=C1C=CC(=O)c2c(O)c(CO)c(CO)c(O)c21 returned CtBP-E1A inh -2, Akt phos inh inactive, Six1-Eya2 blk -70*, RGS4 inh inconclusive and Glioma ERSR ind 5%.
`COc1ccc(CNC(=O)C(C#N)c2nc3ccccc3nc2N2CCN(C)CC2)cc1` (stereo not given) gave CtBP-E1A inh 4, Akt phos inh inactive, Six1-Eya2 blk -6, RGS4 inh 8% and Glioma ERSR ind -3%.
COc1cccc(OCCCn2c(-c3ccc(Cl)cc3)nc3ccccc3c2=O)c1 was read as RGS4 inh -10% and Glioma ERSR ind 0%.
`COC(=O)c1cc(S(=O)(=O)NCC2CCN(Cc3ccccc3F)CC2)c[nH]1` gave Akt phos inh inactive, Six1-Eya2 blk 4, RGS4 inh -14% and Glioma ERSR ind 0%.
COc1cc(/C=N/NC(=O)c2sc(N)c(C#N)c2C)ccc1O was read as CtBP-E1A inh -83*, Akt phos inh inactive, Six1-Eya2 blk -71*, RGS4 inh 0% and Glioma ERSR ind -7%.
`COc1cccc(C(=O)N(Cc2nc(-c3ccc(C)cc3)no2)C(C)C)c1` gave CtBP-E1A inh 8, Akt phos inh -100%*, Six1-Eya2 blk 4, RGS4 inh -6% and Glioma ERSR ind -4%.
For O=C1CC(c2cccc(Cl)c2)Cc2nc(N3CCN(c4ccccc4)CC3)ncc21 (stereo not given) the results were CtBP-E1A inh 9, Akt phos inh -97%*, Six1-Eya2 blk 5, RGS4 inh 6% and Glioma ERSR ind -5%.
O=C1C(=Cc2cn(-c3ccccc3)nc2-c2ccc(OCc3ccccc3)cc2)SC(=S)N1CCS(=O)(=O)O was read as CtBP-E1A inh -19, Akt phos inh inactive, Six1-Eya2 blk -74* and Glioma ERSR ind -5%.
Screening CN(C)CCNc1cccc2sc3ccc(O)cc3c(=O)c12 returned CtBP-E1A inh -67*, Akt phos inh inactive, Six1-Eya2 blk inconclusive and Glioma ERSR ind inconclusive.
Screening CSc1nc(SCC(=O)O)c2c3c(sc2n1)COC(C)(C)C3 returned CtBP-E1A inh 4, Akt phos inh inactive, Six1-Eya2 blk 1, RGS4 inh -9% and Glioma ERSR ind -1%.
Screening Cc1cnn(C(=S)NCC2CCCO2)c1 (stereo not given) returned CtBP-E1A inh -9, Akt phos inh -103%*, Six1-Eya2 blk 4, RGS4 inh 14% and Glioma ERSR ind -1%.
Screening O=[N+]([O-])c1ccc(-c2ccc(C=Nc3cccc4ccccc34)o2)cc1 returned CtBP-E1A inh 3, Akt phos inh inactive, Six1-Eya2 blk inconclusive, RGS4 inh -8% and Glioma ERSR ind 2%.
C(=C1NCCN1)c1cccc2ccccc12 was read as Glioma ERSR ind -3%.
For CC(=O)SCC(CC(=O)c1ccc(C)cc1)C(=O)O (stereo not given) the results were Glioma ERSR ind -2%.
Screening COC(c1ccc2c(c1)CN(C(=O)Cn1nc(C)c3ccccc3c1=O)CCO2)C1CCCCC1 (stereo not given) returned Glioma ERSR ind -2%.
Cc1ccc(Nc2c(-c3ccccn3)nc3cccc(C)n23)cc1 was read as CtBP-E1A inh -98*, Akt phos inh inactive, Six1-Eya2 blk -88*, RGS4 inh -31%[11.4 µM] and Glioma ERSR ind -10%.
Screening Cc1cnc(SCc2ccccn2)nc1C1CCCN(C(=O)c2scc3c2CCCC3)C1 (stereo not given) returned Glioma ERSR ind -8%.
For O=C(c1ccc(NS(=O)(=O)c2ccccc2)cc1)N1CCCC1 the results were CtBP-E1A inh 4, Akt phos inh -118%*, Six1-Eya2 blk 7, RGS4 inh -54% and Glioma ERSR ind 6%.
Screening NC(Cc1ccc(F)cc1)c1csc(Nc2ccc(C(=O)NCCCO)cn2)n1 (stereo not given) returned CtBP-E1A inh -72*, Akt phos inh inactive, Six1-Eya2 blk -68* and Glioma ERSR ind -2%.
Cc1cccc(OCc2nnc(SCC(=O)Nc3ccc(N4CCOCC4)cc3)o2)c1 was read as CtBP-E1A inh -3, Akt phos inh inactive, Six1-Eya2 blk 1, RGS4 inh 9% and Glioma ERSR ind -3%.
CCOC(=O)Cc1nnc(Nc2cccc(C)c2)c2ccccc12 was read as CtBP-E1A inh 3, Akt phos inh -109%*, Six1-Eya2 blk -5, RGS4 inh -10% and Glioma ERSR ind 1%.
For COc1ccc(C(=O)N/C(=C\c2ccco2)C(=O)NCCCn2ccnc2)cc1 the results were CtBP-E1A inh 5, Akt phos inh inactive, Six1-Eya2 blk 11, RGS4 inh -3% and Glioma ERSR ind -4%.
`COc1ccc(C(=O)Sc2ccc(Cl)cc2)cc1OC` gave CtBP-E1A inh 3, Akt phos inh -127%*, Six1-Eya2 blk 2, RGS4 inh 1% and Glioma ERSR ind -2%.
For CCOC(=O)c1c(C)nc2sc3c(=O)n(-c4ccc(C(C)=O)cc4)cnc3c2c1-c1ccc(Cl)cc1 the results were CtBP-E1A inh 2, Akt phos inh inactive, Six1-Eya2 blk -1, RGS4 inh 3% and Glioma ERSR ind -3%.
For c1cnc(SCCOc2ccc3c(c2)CCC3)nc1 the results were CtBP-E1A inh 28, Akt phos inh -117%*, Six1-Eya2 blk 20, RGS4 inh -18% and Glioma ERSR ind 7%.
Screening CC(=O)Nc1ccc(C(=O)N/N=C/c2cc(Br)cc(Br)c2O)cc1 returned CtBP-E1A inh inconclusive, Akt phos inh inactive, Six1-Eya2 blk -65*, RGS4 inh -10% and Glioma ERSR ind -3%.
Screening c1ccc(Cn2nnc3c(N4CCOCC4)ncnc32)cc1 returned CtBP-E1A inh -3, Akt phos inh inactive, Six1-Eya2 blk -16, RGS4 inh 6% and Glioma ERSR ind -3%.
COc1ccccc1N1CCN(S(=O)(=O)c2cc(-c3cc(C)no3)ccc2C)CC1 was read as RGS4 inh -6% and Glioma ERSR ind -2%.
`Cc1cccc2nc(-c3ccccn3)c(Nc3ccccc3)n12` gave RGS4 inh 6% and Glioma ERSR ind -7%.
COc1cc(OC)cc(C(=O)/C=C2\Sc3ccccc3N2C)c1 was read as CtBP-E1A inh 8, Akt phos inh inactive, Six1-Eya2 blk 0, RGS4 inh 23% and Glioma ERSR ind 2%.
Screening CCn1c(-c2ccccc2Cl)nn(CC(=O)Nc2ccc(OC)cc2)c1=S returned CtBP-E1A inh 0, Akt phos inh -106%*, Six1-Eya2 blk 14, RGS4 inh 2% and Glioma ERSR ind -2%.
`CCCC(=O)NC(c1ccc(N(C)C)cc1)c1ccc2cccnc2c1O` (stereo not given) gave CtBP-E1A inh -92*, Akt phos inh inactive, Six1-Eya2 blk -69*, RGS4 inh -26%[56.9 µM] and Glioma ERSR ind -3%.
